Composite z-score and z-score data for six compounds are collected here from PubChem BioAssay.

The nature of assay [1]: compounds binding Alexa647 anti-His antibody – biochemical, small-molecule microarray, 635 nm fluorescence, artefact control for SMM control protein annotation, primary screen (AID 1128).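 Note: score merges feature fluorescence with signal-to-noise for each printed compound spot.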 Particulars: higher = more signal.
Assay [2] has as its system Human papillomavirus type 1a E7 protein (residues 1-88). Kind of assay: HPV1a E7 small-molecule binders, primary screen, biochemical, small-molecule microarray, residues 1-88, 635 nm (AID 1129). Particulars: small-molecule microarray binding, fluorescence 635 nm; higher = more signal.
The target in assay [3] is Focal adhesion kinase 1 (Homo sapiens) (UniProt Q05397). As to the kind of experiment: PTK2 protein binding on printed compound slides – biochemical, small-molecule microarray, 635/667 nm fluorescence, BSA, DTT, primary screen (AID 1130).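 Note: composite of spot emission at 667 nm and signal to noise over triplicate slides.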 Particulars: 635 nm fluorescence, higher = more signal.
Sequence of Focal adhesion kinase 1 (Homo sapiens) (Q05397 whole entry, looked up): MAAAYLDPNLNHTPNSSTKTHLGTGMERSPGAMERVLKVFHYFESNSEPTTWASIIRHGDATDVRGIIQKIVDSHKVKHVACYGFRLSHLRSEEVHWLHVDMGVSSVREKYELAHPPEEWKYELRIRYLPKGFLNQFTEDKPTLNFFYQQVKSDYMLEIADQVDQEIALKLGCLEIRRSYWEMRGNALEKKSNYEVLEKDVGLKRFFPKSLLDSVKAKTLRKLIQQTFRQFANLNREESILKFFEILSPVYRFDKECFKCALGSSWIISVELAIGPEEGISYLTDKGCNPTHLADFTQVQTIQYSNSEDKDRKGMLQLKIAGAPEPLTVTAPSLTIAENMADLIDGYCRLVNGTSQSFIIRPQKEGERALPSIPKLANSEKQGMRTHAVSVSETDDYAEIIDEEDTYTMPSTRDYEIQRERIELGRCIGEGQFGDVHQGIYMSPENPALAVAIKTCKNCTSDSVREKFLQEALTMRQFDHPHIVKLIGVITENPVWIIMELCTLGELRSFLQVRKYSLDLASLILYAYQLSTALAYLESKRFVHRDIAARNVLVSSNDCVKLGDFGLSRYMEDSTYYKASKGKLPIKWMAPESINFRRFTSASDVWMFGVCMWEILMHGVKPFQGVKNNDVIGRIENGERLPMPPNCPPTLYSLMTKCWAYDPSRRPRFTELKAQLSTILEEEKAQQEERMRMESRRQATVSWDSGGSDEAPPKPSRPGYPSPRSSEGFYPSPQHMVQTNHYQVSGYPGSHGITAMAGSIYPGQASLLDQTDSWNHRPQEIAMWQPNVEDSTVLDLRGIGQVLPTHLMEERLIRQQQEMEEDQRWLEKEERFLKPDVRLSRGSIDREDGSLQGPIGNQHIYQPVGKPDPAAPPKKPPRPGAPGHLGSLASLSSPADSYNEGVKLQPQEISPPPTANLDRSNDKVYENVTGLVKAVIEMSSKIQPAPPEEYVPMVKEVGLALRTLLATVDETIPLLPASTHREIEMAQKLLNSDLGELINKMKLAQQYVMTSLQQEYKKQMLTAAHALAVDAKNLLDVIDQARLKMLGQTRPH
Assay [4] has as its system Fibrinogen (Alexa647-labelled). Kind of assay: Alexa647-fibrinogen binding to printed small molecules – biochemical, small-molecule microarray, 635/667 nm fluorescence, artefact control for SMM control-protein annotation, profiling panel (AID 1131).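 Note: z-score merges 667 nm fluorescence with per-spot signal-to-noise over triplicate slides.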 The conditions noted are these: fibrinogen-A647 binding fluorescence, higher = more signal.
Assay [5] concerns the target Follistatin (Homo sapiens) (UniProt P19883). As to the kind of experiment: FST protein binding to printed compounds – biochemical, small-molecule microarray, 635/667 nm fluorescence, primary screen (AID 1132). Particulars: 635 nm fluorescence, higher = more signal.
In assay [6] the target is Fibroblast growth factor 2 (Homo sapiens) (UniProt P09038). Kind of assay: basic fibroblast growth factor binding to printed compounds – biochemical, small-molecule microarray, 635/667 nm fluorescence, primary screen (AID 1133). The conditions noted are these: FGF2, fluorescence 635/667, higher = more signal.
Sequence of Fibroblast growth factor 2 (Homo sapiens) (P09038 whole entry, looked up): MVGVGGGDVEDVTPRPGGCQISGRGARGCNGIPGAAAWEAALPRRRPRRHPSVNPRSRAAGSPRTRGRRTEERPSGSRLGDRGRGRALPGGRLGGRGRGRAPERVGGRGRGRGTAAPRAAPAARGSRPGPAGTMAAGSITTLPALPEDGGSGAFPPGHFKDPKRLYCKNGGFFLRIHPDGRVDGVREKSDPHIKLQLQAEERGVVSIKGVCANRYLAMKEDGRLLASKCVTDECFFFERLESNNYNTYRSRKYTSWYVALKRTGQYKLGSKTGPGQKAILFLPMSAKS
Assay [7] is described as follows: JC-1 mitochondrial potential readout, lung cancer cells – cell-based, A549, JC-1 fluorescence, basal, 24 h, 100 nL, profiling panel (AID 1138).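 Note: A549 lung adenocarcinoma cells under basal conditions with no added stimulus; test concentration not given here.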 The conditions noted are these: higher = more signal.
Assay [8] has as its system Lefty1. As to the kind of experiment: Lefty1 protein binding to printed compounds – biochemical, small-molecule microarray, 635/667 nm fluorescence, primary screen (AID 1139). Particulars: fluorescence 635/667, higher = more signal.
Assay [9] concerns wheat germ agglutinin (Triticum aestivum), Alexa647-labelled. As to the kind of experiment: Alexa647-WGA lectin binding to printed small molecules – biochemical, small-molecule microarray, 635/667 nm fluorescence, artefact control for SMM control-protein annotation, profiling panel (AID 1140).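 Note: score merges 667 nm feature emission with signal to noise over triplicate slides.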 Particulars: WGA-A647 binding, 635 nm fluorescence, higher = more signal.
Assay [10] concerns the target Luciferin 4-monooxygenase (Photinus pyralis) (UniProt P08659). As to the kind of experiment: inhibition of purified Photinus pyralis luciferase – biochemical, luminescence, purified enzyme, 2006 set, primary screen (AID 1141).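 Note: cell-free assay with purified firefly luciferase at 100 ng per well in PBS; test concentration not given here.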 The conditions noted are these: purified firefly luciferase, SteadyGlo luminescence, 30 min; higher = more signal, called active from +8 up or from −8 down.

The subject of assay [11] is Wnt5a (protein binding on small-molecule microarray). As to the kind of experiment: small molecules binding Wnt5a protein – biophysical, small-molecule microarray, 635/667 nm fluorescence, primary screen (AID 1142).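 Note: fluorescence read at 667 nm with signal to noise per printed feature.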 Particulars: 635 nm fluorescence, higher = more signal.
Assay [12] is described as follows: ATP-based viability of Huh7 replicon cells – cell-based, CellTiter-Glo luminescence, basal, 48 h, cytotoxicity control for HCV replication inhibitor project, primary screen (AID 1143).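 Note: Huh7 hepatoma cells carrying a hepatitis C replication reporter with no stimulus; test concentration not given here.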 The conditions noted are these: higher = more signal, called active from +8 up or from −8 down.
The nature of assay [13]: Pseudomonas biofilm growth suppression – PAO1 strain, BacTiter-Glo luminescence, LB-PBS, primary screen (AID 1144). The conditions noted are these: P. aeruginosa PAO1 biofilm, 12 h, higher = more signal.
Assay [14] is described as follows: basal CRE-LacZ reporter activity in PC12 – cell-based, unstimulated, primary screen (AID 1145). The conditions noted are these: no forskolin, luminescence, 4.5 h, higher = more signal, called active from +8 up or from −8 down.
Assay [15] is described as follows: forskolin-driven CRE-LacZ activity in PC12 – cell-based, CRE-LacZ reporter, forskolin-stimulated, primary screen (AID 1146).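 Note: PC12 cells with 6xCRE LacZ reporter stimulated by forskolin 10 µM; beta-galactosidase reporter signal reflecting CREB driven transcription.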 Particulars: luminescence, 4.5 h, higher = more signal, called active from +8 up or from −8 down.
In assay [16] the target is Streptavidin (Streptomyces avidinii) (UniProt P22629). Kind of assay: compounds binding control protein streptavidin – biophysical, small-molecule microarray, 635/667 nm fluorescence, artefact control for SMM compound annotation, primary screen (AID 1147).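 Note: signal reflects streptavidin binding to arrayed compounds as a control protein.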 The conditions noted are these: higher = more signal.
Sequence of Streptavidin (Streptomyces avidinii) (P22629 whole entry, looked up): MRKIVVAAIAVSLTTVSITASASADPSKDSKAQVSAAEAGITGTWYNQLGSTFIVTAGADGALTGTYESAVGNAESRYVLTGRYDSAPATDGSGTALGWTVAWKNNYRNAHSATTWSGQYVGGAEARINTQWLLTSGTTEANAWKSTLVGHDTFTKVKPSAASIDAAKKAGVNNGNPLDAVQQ
Assay [17] can be described thus: probe aInhba binding on compound microarray – biochemical, small-molecule microarray, 635/667 nm fluorescence, primary screen (AID 1148).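 Note: score merges 667nm spot fluorescence with signal-to-noise for antibody binding to printed compounds.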 The conditions noted are these: higher = more signal.
The target in assay [18] is Torsin-1A (Homo sapiens) (UniProt O14656). Kind of assay: TOR1A wild-type binding on microarray – cell lysate, small-molecule microarray, lysate, 635/667 nm, primary screen (AID 1149). The conditions noted are these: COS7 hTOR1A-WT lysate, 635 nm fluorescence, higher = more signal.
Sequence of Torsin-1A (Homo sapiens) (O14656 whole entry, looked up): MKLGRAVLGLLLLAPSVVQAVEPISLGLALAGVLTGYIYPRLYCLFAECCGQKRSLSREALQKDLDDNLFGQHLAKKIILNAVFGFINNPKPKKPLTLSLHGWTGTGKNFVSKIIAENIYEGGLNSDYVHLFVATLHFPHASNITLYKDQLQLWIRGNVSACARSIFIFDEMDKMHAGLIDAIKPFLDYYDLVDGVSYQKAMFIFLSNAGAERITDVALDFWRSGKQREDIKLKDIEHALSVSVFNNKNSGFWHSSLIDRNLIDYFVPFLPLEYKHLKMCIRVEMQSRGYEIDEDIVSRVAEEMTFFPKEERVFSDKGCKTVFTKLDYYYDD
Assay [19] has the same target. Kind of assay: torsin A mutant lysate binding on microarrays – cell lysate, small-molecule microarray, COS7 lysate, 635/667 nm fluorescence, primary screen (AID 1150).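 Note: score pools 667 nm emission and signal to noise measuring lysate protein binding.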 The conditions noted are these: COS7 hTOR1A mutant lysate, 635 nm fluorescence, higher = more signal.
The subject of assay [20] is Sonic hedgehog protein (Shh). Kind of assay: Sonic hedgehog microarray binding compounds – biochemical, small-molecule microarray, 635/667 nm fluorescence, primary screen (AID 1151).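 Note: Shh protein binding to compounds spotted on small-molecule microarray slides; score combines spot fluorescence intensity with signal-to-noise across triplicate slides.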 The conditions noted are these: 635 nm fluorescence, higher = more signal.

The source made the active and inactive calls. Unless noted, the rule behind the calls is not given here.

Sequence of Follistatin (Homo sapiens) (P19883 whole entry, looked up): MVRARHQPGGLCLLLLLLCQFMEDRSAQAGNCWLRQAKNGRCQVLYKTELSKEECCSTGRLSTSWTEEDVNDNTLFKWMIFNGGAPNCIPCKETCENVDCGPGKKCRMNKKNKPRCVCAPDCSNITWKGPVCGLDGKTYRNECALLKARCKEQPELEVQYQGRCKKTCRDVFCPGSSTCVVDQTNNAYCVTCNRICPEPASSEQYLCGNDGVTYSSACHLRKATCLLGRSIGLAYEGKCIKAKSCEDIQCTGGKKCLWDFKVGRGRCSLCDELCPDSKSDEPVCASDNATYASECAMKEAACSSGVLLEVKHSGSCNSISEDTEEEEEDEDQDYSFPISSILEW
Sequence of Luciferin 4-monooxygenase (Photinus pyralis) (P08659 whole entry, looked up): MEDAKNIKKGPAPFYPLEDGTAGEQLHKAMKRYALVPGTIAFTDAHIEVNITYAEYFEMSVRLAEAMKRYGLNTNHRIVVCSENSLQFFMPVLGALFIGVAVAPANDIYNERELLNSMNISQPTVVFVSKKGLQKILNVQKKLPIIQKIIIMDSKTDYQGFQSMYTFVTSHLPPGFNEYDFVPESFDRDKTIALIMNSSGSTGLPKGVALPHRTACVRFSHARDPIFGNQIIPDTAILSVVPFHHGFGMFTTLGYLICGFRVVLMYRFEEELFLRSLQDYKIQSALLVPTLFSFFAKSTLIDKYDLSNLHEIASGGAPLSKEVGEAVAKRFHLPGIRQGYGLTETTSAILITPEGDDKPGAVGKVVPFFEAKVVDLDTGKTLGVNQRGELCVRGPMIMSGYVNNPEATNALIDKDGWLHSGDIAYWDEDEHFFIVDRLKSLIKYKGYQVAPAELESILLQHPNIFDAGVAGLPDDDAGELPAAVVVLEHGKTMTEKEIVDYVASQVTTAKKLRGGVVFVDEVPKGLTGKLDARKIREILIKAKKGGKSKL

In the case of `C=C(C(=O)CC[C@@H](OC(=O)c1ccccc1-c1ccccc1C(=O)O)c1ccc(CO)o1)C(C)C`, the composite z-score was 0.546 in assay [1]; 0.434 in assay [2]; -0.304 in [3]; 0.876 in assay [4]; 1.39 in assay [5]; 1.76 in assay [6]. In addition, the composite z-score is 1.51 in assay [8]; 0.707 in assay [9]; 0.389 in assay [11]; -0.539 in assay [16]; 0.0051 in assay [17]; 1.28 in assay [18]. The composite z-score was determined as 0.317 in assay [19] and 1.65 in [20]. Also, the z-score in [7] is 0.475; in [10] it was -3.22 (inactive); in [12] it was -0.115 (inactive); in assay [13], -0.306 (inactive); in assay [14], 1.47 (inactive); in [15], 1.73 (inactive).
Turning to `CN1C2C=C(c3ccc(CO)cc3)C(C3C(=O)N(C(N)=O)C(=O)C32)C1C1CC1` (stereo not given), the composite z-score in [1] is 0.573; in [2], -0.241; in [3] it was -0.215; in assay [4] it was 0.586; in assay [5] it was -0.189; in assay [6] it was -0.379. The composite z-score was -0.72 in assay [8]; 0.239 in assay [9]; -0.392 in [11]; 0.0747 in assay [16]; -0.271 in assay [17]; 0.0973 in [18]. Moreover, the composite z-score was 0.0517 in assay [19] and -0.104 in assay [20]. The z-score in assay [7] was -0.572; in [10], -0.0168 (inactive); in [12], 0.547 (inactive); in assay [13], -0.522 (inactive); in assay [14] it was -0.35 (inactive); in assay [15] it was 0.527 (inactive).
In the case of `CC(C)(C)OC(=O)N1[C@@H](C=C(Br)Br)COC1(C)C`, the composite z-score is 0.286 in assay [1]; 0.974 in [2]; -0.0276 in [3]; 0.592 in [4]; 0.652 in [5]; 0.65 in [6]. Moreover, the composite z-score is 0.519 in assay [8]; -0.0422 in assay [9]; -0.0677 in [11]; 0.29 in [16]; -0.15 in assay [17]; 0.396 in assay [18]. Moreover, the figures for the composite z-score in assay [19] and in [20] were 0.656 and 0.938, respectively. Also, the z-score in assay [7] was 0.206; in assay [10], -1.04 (inactive); in [12] it was -2.04 (inactive); in [13], 0.278 (inactive); in assay [14], -0.104 (inactive); in [15], 0.0695 (inactive).
For `COC(=O)[C@@]1(Cc2ccc(F)cc2)[C@H]2c3cc(C(=O)N(C)C)n(Cc4ccc(C(F)(F)F)nc4)c3C[C@H]2CN1C(=O)c1ccccc1`, the composite z-score in assay [1] was 1.33; in assay [2], 1.27; in [3], 1.61; in assay [4], 1.02; in [5] it was 1.05; in [6] it was -0.234. Also, the composite z-score in assay [8] is 0.853; in assay [9], 0.895; in assay [11], 0.381; in [16], 1.55; in assay [17], 0.36; in assay [18] it was 0.516. Further, the composite z-score in [19] was 0.717; in assay [20], 0.521. Besides, the z-score is 0.453 in assay [7]; 1.57 (inactive) in [10]; -3.01 (inactive) in assay [12]; 0.857 (inactive) in assay [13]; 1.91 (inactive) in [14]; 1.13 (inactive) in assay [15].
On to `CN1C(=O)C2C=CC(C(O)COCc3ccccc3)N(Nc3ccc([N+](=O)[O-])cc3[N+](=O)[O-])C2C1=O` (stereo not given), for which the composite z-score is -1.08 in [1]; 1.08 in [2]; 0.903 in assay [3]; -0.428 in assay [4]; -0.232 in assay [5]; 0.41 in assay [6]. Further, the composite z-score is -0.798 in assay [8]; 0.333 in assay [9]; 0.727 in [11]; -0.387 in assay [16]; 0.0442 in assay [17]; -0.306 in assay [18]. Also, the composite z-score in assay [19] was 0.713; in assay [20] it was -0.997. In addition, the z-score in assay [7] was 1.89; in assay [10] it was -1.05 (inactive); in assay [12], 0.615 (inactive); in assay [13] it was -0.73 (inactive); in [14], 1.01 (inactive); in assay [15] it was -0.252 (inactive).
With `COC(=O)[C@@]1(Cc2ccc(OC)cc2)[C@H]2c3cc(C(=O)N(C)C)n(Cc4c(CO)[nH]cc(C)c4=O)c3C[C@H]2CN1C(=O)c1ccccc1`, the composite z-score in assay [1] is 0.566; in assay [2], 1.18; in assay [3] it was 1.93; in assay [4] it was 0.0557; in assay [5], 0.0689; in [6], -0.583. Besides, the composite z-score in assay [8] was 0.0267; in assay [9], 0.19; in [11], -0.172; in [16], 0.27; in assay [17] it was 0.0219; in assay [18], 0.351. Also, the values for the composite z-score in [19] and in [20] were 0.461 and -0.532, respectively. Besides, the z-score in assay [7] was 0.144; in [10] it was 1.48 (inactive); in [12], -0.0137 (inactive); in assay [13], -0.357 (inactive); in assay [14], 1.15 (inactive); in [15], 2.29 (inactive).
